NOMO-1 viab = NOMO-1 AML cell viability reduction, primary screen, STK33 inhibitor project, CellTiter-Glo luminescence; NOMO-1 AML viability, 72 h; inhibition, % (concentration not given with the values); 37,000 compounds, 7.5% hits; in the data active = inhibition above about 80%
STK33 inh = STK33 kinase inhibitors, primary screen, biochemical, luminescence, ADP-Glo, MBP substrate | AID 2322, 2010 | Serine/threonine-protein kinase 33 (Homo sapiens), Q9BYT3 | 27,000 compounds, 0.44% hits | inhibition, % at 12.5 µM; in the data active = inhibition above about 20%
Target sequence (Q9BYT3 whole entry, looked up): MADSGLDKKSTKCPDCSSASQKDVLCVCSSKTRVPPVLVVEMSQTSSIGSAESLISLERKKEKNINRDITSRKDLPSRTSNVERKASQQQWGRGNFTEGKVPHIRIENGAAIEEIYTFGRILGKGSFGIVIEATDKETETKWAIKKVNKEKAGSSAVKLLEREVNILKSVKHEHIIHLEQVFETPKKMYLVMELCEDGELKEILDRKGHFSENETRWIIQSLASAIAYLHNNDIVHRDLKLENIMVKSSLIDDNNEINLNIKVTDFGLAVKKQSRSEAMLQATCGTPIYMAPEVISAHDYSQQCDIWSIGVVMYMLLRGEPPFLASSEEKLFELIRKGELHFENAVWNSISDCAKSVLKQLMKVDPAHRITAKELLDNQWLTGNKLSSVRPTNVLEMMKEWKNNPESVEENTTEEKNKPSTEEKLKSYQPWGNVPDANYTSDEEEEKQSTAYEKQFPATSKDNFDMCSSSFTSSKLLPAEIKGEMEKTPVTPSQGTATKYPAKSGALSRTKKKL
PD-1 reverse act = activators reversing PD-1 mediated T-cell inhibition, primary screen, luminescence, primary human CD4 T cells, PD-L1 beads. CellTiter-Glo 96 h. activation, % (concentration not given with the values). 29,000 tested, under 10 active; call rule not given here;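 note: 0% = median vehicle wells and 100% = positive control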
Active calls of the source: *; . = not tested or not shown. Many of the other results were omitted from the sample, so hits are more common in it than they were.

SMILES	NOMO-1 viab	STK33 inh	PD-1 reverse act
Cc1c(NC(=O)COc2cccc3ccccc23)cccc1C(=O)O	1.7	-2.5	.
C[C@H]1CN([C@@H](C)CO)C(=O)Cc2cc(N(C)C)ccc2O[C@@H]1CN(C)C(=O)Nc1ccc(F)cc1	-13.0	0.2	-1.2
CCOC(=O)C1CCCN(Cc2nc(N)nc(Nc3ccccc3)n2)C1 (stereo not given)	112.6*	-1.9	0.4
CC1CCC(C(C)C)C(NC(=S)Nc2cccc(F)c2)C1 (stereo not given)	121.8*	-2.5	-23.4
C[C@H]1CN([C@@H](C)CO)C(=O)Cc2cc(NS(=O)(=O)c3ccc(F)cc3)ccc2O[C@@H]1CN(C)Cc1ccc(Cl)c(Cl)c1	57.3	0.5	-1.8
C[C@@H]1CN([C@@H](C)CO)C(=O)c2cc(NS(=O)(=O)c3cn(C)cn3)ccc2O[C@H]1CN(C)Cc1ccc(C(=O)Nc2ccccc2N)cc1	49.1	.	1.0
CCCSc1ccc2nc(NC(=O)OC)[nH]c2c1	117.7*	2.2	.
C[C@@H]1CN([C@H](C)CO)C(=O)Cc2cc(NC(=O)Nc3cccc4ccccc34)ccc2O[C@@H]1CN(C)Cc1ccc(-c2ccccc2)cc1	94.0*	2.6	-2.8
C[C@@H]1CN([C@@H](C)CO)C(=O)Cc2cc(NC(=O)Nc3ccc(F)cc3)ccc2O[C@@H]1CN(C)C(=O)Nc1ccc(C(F)(F)F)cc1	32.8	1.1	.
CCN1C(=O)c2cccc3c(S(=O)(=O)Nc4ccccc4)ccc1c23	104.8*	.	-1.1
COC(=O)Nc1nc2ccc(S(=O)c3ccccc3)cc2[nH]1 (stereo not given)	102.2*	1.8	.
Cc1noc(C)c1NC(=O)N(C)C[C@H]1Oc2ccc(NC(=O)CCC(F)(F)F)cc2CC(=O)N([C@@H](C)CO)C[C@@H]1C	-7.5	2.9	0.8
Cc1noc(C)c1NC(=O)Nc1ccc2c(c1)CC(=O)N([C@H](C)CO)C[C@@H](C)[C@@H](CN(C)Cc1ccc(C(=O)Nc3ccccc3N)cc1)O2	22.1	.	1.7
COc1ccc([Si](C)(C)[C@H]2[C@H](CCO)O[C@@]3(C(=O)N(Cc4cccc(N5CCCCC5=O)c4)c4ccccc43)[C@@H]2C)cc1	.	3.7	.
C[C@@H]1CCCCO[C@@H](CN(C)Cc2ccncc2)[C@@H](C)CN([C@H](C)CO)C(=O)c2cc(N(C)C)ccc2O1	5.4	-1.1	0.6
C[C@H]1CN([C@@H](C)CO)C(=O)Cc2cc(NS(=O)(=O)c3ccccc3)ccc2O[C@@H]1CN(C)S(=O)(=O)c1cccs1	-2.6	4.6	-0.1
C[C@@H]1CN([C@H](C)CO)C(=O)Cc2cc(NC(=O)Nc3cccc4ccccc34)ccc2O[C@H]1CN(C)S(=O)(=O)c1ccc(F)cc1	-28.3	2.3	-0.5
CCCn1c2ccccc2c2nnc(SCC(=O)O)nc21	9.2	-1.3	.
COc1ccc(CN(C)C[C@H]2Oc3c(NC(=O)Nc4ccccc4)cccc3C(=O)N([C@@H](C)CO)C[C@H]2C)cc1	2.1	.	.
Cc1ccc(-n2c(SCC(=O)N(C)c3ccccc3)nc3nc4c(cc3c2=O)COC(C)(C)C4)cc1	24.9	1.5	-1.5
C[C@H]1CN([C@@H](C)CO)C(=O)c2cccc(NC(=O)Nc3ccc4c(c3)OCO4)c2O[C@@H]1CN(C)Cc1ccc(C(=O)Nc2ccccc2N)cc1	127.4*	.	-4.0
C[C@H](CO)N1C[C@H](C)[C@H](CN(C)Cc2ccc3c(c2)OCO3)Oc2ccc(NC(=O)Nc3ccc(C(F)(F)F)cc3)cc2CC1=O	124.0*	3.9	-2.7
COc1ccc(CN(C)C[C@H]2Oc3c(NC(=O)Nc4ccc(OC)cc4)cccc3C(=O)N([C@H](C)CO)C[C@H]2C)cc1	1.8	.	-0.8
CC(C)NC(=O)Nc1cccc2c1O[C@@H](CN(C)CC1CC1)[C@H](C)CN([C@H](C)CO)C2=O	-3.6	.	1.8
C[C@H](CO)N1C[C@H](C)[C@H](CN(C)S(=O)(=O)c2ccc(F)cc2)Oc2ccc(NC(=O)Cn3cnnn3)cc2C1=O	-1.7	.	0.5
SMILES	NOMO-1 viab	STK33 inh	PD-1 reverse act
C[C@@H]1CN([C@H](C)CO)C(=O)Cc2cc(NC(=O)Nc3ccc(F)cc3)ccc2O[C@H]1CN(C)Cc1ccc2c(c1)OCO2	37.1	2.5	1.3
C[C@@H]1CN([C@@H](C)CO)C(=O)c2cc(NC(=O)CCN3CCOCC3)ccc2O[C@@H]1CN(C)CC1CC1	17.3	.	0.4
Cc1ccc(SCc2cc(=O)[nH]c(SCC(=O)n3c4ccccc4c4ccccc43)n2)cc1	12.0	.	0.9
C[C@H]1CN([C@@H](C)CO)C(=O)Cc2cc(NC(=O)CCN3CCOCC3)ccc2O[C@@H]1CN(C)C(=O)NC1CCCCC1	-8.8	1.6	1.5
Cn1cnnc1S/C=C/C(=O)c1ccc(Cl)cc1	115.7*	.	-4.2
C[C@@H]1CN([C@H](C)CO)C(=O)c2cc(NC(=O)Nc3cccc4ccccc34)ccc2O[C@@H]1CN(C)C(=O)NC1CCCCC1	16.8	.	-0.4
CCOC(=O)c1sc(SC)c2c1CCc1conc1-2	27.6	.	-0.5
C[C@H]1CN([C@@H](C)CO)C(=O)c2cccc(NC(=O)Nc3ccc(C(F)(F)F)cc3)c2O[C@@H]1CN(C)C(=O)Nc1ccc2c(c1)OCO2	96.2*	.	.
COC(=O)C1CCCN1S(=O)(=O)c1ccccc1 (stereo not given)	92.6*	.	-0.1
C[C@@H]1CN([C@H](C)CO)C(=O)c2cccc(NC(=O)Nc3ccc(F)cc3)c2O[C@H]1CN(C)CC1CCCCC1	112.5*	.	-6.3
Cc1ccc(S(=O)(=O)N(C)C[C@@H]2Oc3c(NC(=O)Nc4ccc(C(F)(F)F)cc4)cccc3C(=O)N([C@@H](C)CO)C[C@@H]2C)cc1	39.0	.	-1.1
COc1ccc(NC(=O)Nc2ccc3c(c2)C(=O)N([C@H](C)CO)C[C@H](C)[C@@H](CN(C)Cc2ccncc2)OCCCC[C@@H](C)O3)cc1	-2.0	.	.
COc1ccc(NC(=O)CSc2nccc(C)n2)cc1	18.0	-1.4	.
C[C@@H]1CN([C@@H](C)CO)C(=O)Cc2cc(NC(=O)CCN3CCOCC3)ccc2O[C@@H]1CN(C)Cc1ccc(C(=O)Nc2ccccc2N)cc1	28.7	.	-0.2
FC(F)(F)c1nc2ccc(Cl)cc2[nH]1	120.6*	.	-1.8
O=C(Nc1ncnc2sc3c(c12)CCCCC3)c1ccc(F)cc1	108.9*	.	-3.2
C[C@@H]1CN([C@@H](C)CO)C(=O)c2cccc(NC(=O)Nc3ccc4c(c3)OCO4)c2O[C@H]1CN(C)Cc1ccc(C(=O)Nc2ccccc2N)cc1	126.3*	.	-2.3
O=S(=O)(CCSc1nc2ccccc2o1)c1nc2ccccc2s1	126.8*	2.3	-12.5

Screens from PubChem.
